Structures are written as SMILES. Values joined by “and” are separate entries in the source; they are usually repeats but may differ in a detail not shown here. Equal entries are not always repeated. Records with an inconclusive call do not appear. Where a structure was tested more than once in an assay, its records may differ in their call. Active and inactive are the calls of the source. Unless noted, the call rests on the fitted dose curve.

A short description of assay [1]: Nuclear factor erythroid 2-related factor 2/antioxidant responsive element (Nrf2/ARE) small molecule agonists: qHTS cell viability counter screen in human keratinocytes (AID 1919968; active means well fitted curve in the direction sought with a large enough effect in the repeat runs; an effect the other way counts as inactive or inconclusive; further: nearly all actives have a fitted effect of over 55% in size). A digest of the protocol: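 CellTiter-Fluor fluorescence, read 1 h after reagent, gave viability in the same wells as the ARE-luciferase assay. KeratinoSens cells (1,500/well) had 23 h compound exposure at 37 C/5% CO2 following 5 h plating.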
For orientation: In qHTS, concentration-response curves come from the screen itself.

Assay [2] in a line: Nuclear factor erythroid 2-related factor 2/antioxidant responsive element (Nrf2/ARE) small molecule agonists: luciferase reporter gene qHTS assay in human keratinocytes (AID 1919969). Further: nearly all actives have a fitted effect of over 35% in size. Further: potency means the concentration at half of the fitted maximal effect. For orientation: In a reporter assay the amount or activity of a reporter protein is the signal.
Assay [3] concerns the target Gonadotropin-releasing hormone receptor (Homo sapiens) (UniProt P30968). Nature of the assay: Human gonadotropin-releasing hormone receptor (GnRHR) small molecule agonists, calcium flux assay in GnRHR-HEK293 cells (AID 1920063). Further: nearly all actives have a fitted effect of over 35% in size. A digest of the protocol:
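Agonist mode: compounds at 15 concentrations, in triplicate, went onto calcium dye-loaded GnRHR-HEK293 cells. Intracellular calcium was then followed as 480/540 nm fluorescence at 1 s intervals over 3 min.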

In assay [4] the target is KiSS-1 receptor (Homo sapiens) (UniProt Q969F8). Description: Human kisspeptin (KISS1R) small molecule agonists, calcium flux assay in KISS1R-HEK293 cells (AID 1920064; active means well fitted curve in the direction sought with a large enough effect in the repeat runs; an effect the other way counts as inactive or inconclusive). A digest of the protocol:
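Agonist mode: intracellular calcium rise tracked at 1 s intervals over 3 min (480/540 nm) immediately after compound addition to dye-loaded KISS1R-HEK293 stable cells. Each compound tested at 15 concentrations in triplicate.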
For orientation: Calcium flux is commonly read through the fluorescence of an indicator in the cells.

The nature of assay [5]: G protein-coupled receptor (GPCR) small molecule agonists, calcium flux assay: HEK293 wild type cell line counter screen (AID 1920065). Summed up:
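Calcium flux counter screen: compound added in agonist mode at 15 concentrations in triplicate to dye-loaded parental HEK293 cells. Fluorescence (480/540) read kinetically for 3 min; ATP served as positive control.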

Assay [6] is described as follows: p53 small molecule agonists, cell-based qHTS assay with human liver microsomes: qHTS cell viability counter screen (AID 1963579). Further: nearly all actives have a fitted effect of over 45% in size. Further: potency means the concentration at half of the fitted maximal effect. Summed up:
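Viability of p53RE-bla cells is measured as CellTiter-Glo luminescence following a 16 h, 37 C incubation with compound, liver microsomes from human donors and NADPH.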

Assay [7] is described as follows: p53 small molecule agonists, cell-based qHTS assay with rat liver microsomes: qHTS cell viability counter screen (AID 1963580). Further: nearly all actives have a fitted effect of over 45% in size. Further: potency means the concentration at half of the fitted maximal effect. Summed up: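 After the beta-lactamase ratio was read, CellTiter-Glo was added to the same wells and luminescence measured at 30 min; cells had been treated 16 h at 37 C with compounds, rat liver microsomes and NADPH (0.5 mg/mL final each).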

A short description of assay [8]: p53 small molecule agonists, cell-based qHTS assay: qHTS cell viability counter screen (AID 1963581). Further: nearly all actives have a fitted effect of over 45% in size. A digest of the protocol: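 Counter screen read by CellTiter-Glo luminescence (ATP content, 30 min at room temperature), run in the same wells as the beta-lactamase reporter read. HCT-116 p53RE-bla cells saw compounds for 16 h at 37 C.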
Assay [9] can be described thus: p53 small molecule agonists, cell-based qHTS assay (AID 1963582; active means well fitted activation curve with a large enough effect in the signal ratio in the repeat runs, not every such curve was filed as active; the % refers to the signal ratio). Summed up: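 Read-out is beta-lactamase FRET fluorescence after 2 h at room temperature with LiveBLAzer B/G substrate. p53 response element-bla cells were treated 16 h at 37 C with compounds in DMSO, added 5 h after seeding.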
Assay [10] concerns the target 5-hydroxytryptamine receptor 2A (Homo sapiens) (UniProt P28223). Description: 5-hydroxytryptamine receptor 2A (HTR2A) small molecule antagonists, cell-based qHTS assay (AID 1963586). Further: nearly all actives have a fitted effect of over 45% in size. Summed up:
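CHO cells stably expressing human HTR2A were plated for 18 h at 37 C, then loaded with calcium dye for 1 h. Compounds were preincubated 5 min at room temperature before DOI (4 nM solution) was added. Kinetic fluorescence was read for 3 min.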

Assay [11] shares this target. Description: 5-hydroxytryptamine receptor 2A (HTR2A) small molecule agonists, cell-based qHTS assay (AID 1963587). Further: nearly all actives have a fitted effect of over 30% in size. A digest of the protocol: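 CHO cells stably expressing human HTR2A, plated 18 h, loaded with calcium dye 1 h at 37 C. Agonist mode: compounds added and intracellular calcium fluorescence recorded kinetically for 2 min at 1 sec intervals.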
In assay [12] the target is Muscarinic acetylcholine receptor M1 (Homo sapiens) (UniProt P11229). Description: Cholinergic receptor muscarinic 1 (CHRM1) small molecule antagonists, cell-based qHTS assay (AID 1963588). Further: nearly all actives have a fitted effect of over 40% in size. Summed up:
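Compounds were tested at 15 concentrations in three independent runs. Dye-loaded CHRM1-CHO cells were exposed 5 min at room temperature before stimulation by acetylcholine added at 50nM. Intracellular calcium was read kinetically on FDSS for 3 min.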

Assay [13] shares this target. Description: Cholinergic receptor muscarinic 1 (CHRM1) small molecule agonists, cell-based qHTS assay (AID 1963589). Further: nearly all actives have a fitted effect of over 35% in size. A digest of the protocol:
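Agonist-mode calcium-flux screen: compounds at 15 concentrations, three independent runs, were pin-transferred onto dye-loaded human CHRM1-CHO cells. Fluorescence was then recorded kinetically every second over minutes.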

The nature of assay [14]: cAMP Responsive Elements (CRE) small molecule agonists, cell-based qHTS assay (AID 1963590). Summed up:
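Agonist mode: compound added to CRE-bla HEK 293T cells (2,000/well, 18 h after plating) for 3 h at 37 C/5% CO2. Reporter activity detected via FRET beta-lactamase substrate, 2 h room-temperature loading.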

A short description of assay [15]: cAMP Responsive Elements (CRE) small molecule antagonists, cell-based qHTS assay (AID 1963591; active means well fitted inhibition curve with a large enough effect in the signal ratio in the repeat runs, not every such curve was filed as active; the % refers to the signal ratio). Summed up:
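Antagonist mode: compounds are added alongside the adenylyl cyclase activator NKH477 (0.25 uM final) to CRE-bla HEK293T cells for 3 h. LiveBLAzer FRET substrate, 2 h at room temperature, reports bla expression.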

Assay [16] deals with Beta-2 adrenergic receptor (Homo sapiens) (UniProt P07550). Description: Adrenergic beta2 receptor (ADRB2) small molecule antagonists, cell-based qHTS assay (AID 1963592). Further: series mostly up to about 92 µM; nearly all actives have a fitted effect of over 50% in size. Summed up: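 Assay format: CHO-ADRB2 cells, 18-20hr seeding at 37C/5% CO2, then compound plus 1nM isoproterenol agonist mix for 0.5hr RT. Homogeneous time-resolved fluorescence cAMP detection after 1hr, expressed as 665/615 nm ratio.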
Chain of Beta-2 adrenergic receptor (Homo sapiens) (P07550 whole entry, looked up): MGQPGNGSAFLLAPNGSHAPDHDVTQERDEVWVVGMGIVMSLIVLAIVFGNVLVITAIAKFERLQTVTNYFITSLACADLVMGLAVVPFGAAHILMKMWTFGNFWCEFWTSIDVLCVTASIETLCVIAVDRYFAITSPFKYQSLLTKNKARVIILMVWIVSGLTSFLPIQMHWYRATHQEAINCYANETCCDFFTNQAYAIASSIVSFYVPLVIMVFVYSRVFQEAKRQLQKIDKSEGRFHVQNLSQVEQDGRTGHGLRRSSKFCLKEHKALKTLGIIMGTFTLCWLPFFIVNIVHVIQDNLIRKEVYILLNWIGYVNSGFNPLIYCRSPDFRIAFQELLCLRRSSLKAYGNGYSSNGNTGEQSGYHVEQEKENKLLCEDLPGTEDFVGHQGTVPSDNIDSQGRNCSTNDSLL

Assay [17] shares this target. Description: Adrenergic beta2 receptor (ADRB2) small molecule agonists, cell-based qHTS assay (AID 1963593).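 Further: CHO cells stably overexpressing human ADRB2.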 A digest of the protocol:
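CHO cells stably over-expressing ADRB2 were plated overnight at 37C, then dosed with compounds plus a stimulation mix containing 100uM IBMX and 25uM Ro-20-1724 for 0.5hr at room temperature. cAMP was measured by HTRF competition, 1hr.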

Assay [18] has as its target D(2) dopamine receptor (Homo sapiens) (UniProt P14416). Nature of the assay: Dopamine D2 receptor (DRD2) small molecule agonists, cell-based qHTS assay (AID 1963594). Further: nearly all actives have a fitted effect of over 35% in size. Summed up:
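HEK293 cells stably expressing human DRD2, pre-treated with PDE inhibitor Ro20-1724 (0.1 mM final) and compound 10 min at room temperature, then stimulated with NKH477 (200nM […]) for 30 min. cAMP read by HTRF (665/620 nm).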

For assay [19] the target is unchanged. Description: Dopamine D2 receptor (DRD2) small molecule antagonists, cell-based qHTS assay (AID 1963595; active means well fitted inhibition curve with a large enough effect in the signal ratio in the repeat runs, with a control signal flat; the % refers to the signal ratio). A digest of the protocol:
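Stable D2 receptor HEK293 line, 24 h after seeding. Compound preincubated 10 min, then quinpirole (12 nM) with forskolin analogue NKH477 (200 nM), 30 min, room temperature. Detection by time-resolved FRET of cAMP.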

Chain of KiSS-1 receptor (Homo sapiens) (Q969F8 whole entry, looked up): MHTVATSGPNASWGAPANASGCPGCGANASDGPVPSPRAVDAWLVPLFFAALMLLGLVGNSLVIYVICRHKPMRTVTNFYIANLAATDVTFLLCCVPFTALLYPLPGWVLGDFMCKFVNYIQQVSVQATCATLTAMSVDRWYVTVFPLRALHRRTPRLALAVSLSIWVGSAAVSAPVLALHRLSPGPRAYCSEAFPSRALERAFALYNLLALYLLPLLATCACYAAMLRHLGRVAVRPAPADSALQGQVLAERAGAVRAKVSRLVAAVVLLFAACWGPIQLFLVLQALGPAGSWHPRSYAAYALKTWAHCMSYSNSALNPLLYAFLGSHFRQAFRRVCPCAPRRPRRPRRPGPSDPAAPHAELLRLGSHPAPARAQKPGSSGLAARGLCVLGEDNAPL
Chain of Gonadotropin-releasing hormone receptor (Homo sapiens) (P30968 whole entry, looked up): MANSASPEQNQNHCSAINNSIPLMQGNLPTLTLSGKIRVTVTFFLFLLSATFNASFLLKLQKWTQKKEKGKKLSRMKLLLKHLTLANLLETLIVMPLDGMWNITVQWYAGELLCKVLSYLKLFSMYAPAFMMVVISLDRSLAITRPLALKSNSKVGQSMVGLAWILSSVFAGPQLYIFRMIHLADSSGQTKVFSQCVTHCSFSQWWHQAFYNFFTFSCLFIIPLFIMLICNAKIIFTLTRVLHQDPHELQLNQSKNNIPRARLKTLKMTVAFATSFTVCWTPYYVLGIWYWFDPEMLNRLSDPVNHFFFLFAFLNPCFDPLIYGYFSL
Chain of 5-hydroxytryptamine receptor 2A (Homo sapiens) (P28223 whole entry, looked up): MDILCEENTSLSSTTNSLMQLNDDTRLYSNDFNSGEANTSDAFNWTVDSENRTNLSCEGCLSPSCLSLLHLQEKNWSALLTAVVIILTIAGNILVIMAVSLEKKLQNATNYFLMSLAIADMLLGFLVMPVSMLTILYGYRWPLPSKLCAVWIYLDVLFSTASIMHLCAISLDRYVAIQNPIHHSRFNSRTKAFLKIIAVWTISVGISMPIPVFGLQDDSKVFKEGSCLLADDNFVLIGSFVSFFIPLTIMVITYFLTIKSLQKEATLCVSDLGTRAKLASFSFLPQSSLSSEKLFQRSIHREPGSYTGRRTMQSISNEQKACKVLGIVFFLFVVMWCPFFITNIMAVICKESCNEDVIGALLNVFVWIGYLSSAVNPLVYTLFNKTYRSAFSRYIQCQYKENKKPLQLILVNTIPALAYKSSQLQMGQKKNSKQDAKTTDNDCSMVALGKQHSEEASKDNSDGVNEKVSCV
Chain of Muscarinic acetylcholine receptor M1 (Homo sapiens) (P11229 whole entry, looked up): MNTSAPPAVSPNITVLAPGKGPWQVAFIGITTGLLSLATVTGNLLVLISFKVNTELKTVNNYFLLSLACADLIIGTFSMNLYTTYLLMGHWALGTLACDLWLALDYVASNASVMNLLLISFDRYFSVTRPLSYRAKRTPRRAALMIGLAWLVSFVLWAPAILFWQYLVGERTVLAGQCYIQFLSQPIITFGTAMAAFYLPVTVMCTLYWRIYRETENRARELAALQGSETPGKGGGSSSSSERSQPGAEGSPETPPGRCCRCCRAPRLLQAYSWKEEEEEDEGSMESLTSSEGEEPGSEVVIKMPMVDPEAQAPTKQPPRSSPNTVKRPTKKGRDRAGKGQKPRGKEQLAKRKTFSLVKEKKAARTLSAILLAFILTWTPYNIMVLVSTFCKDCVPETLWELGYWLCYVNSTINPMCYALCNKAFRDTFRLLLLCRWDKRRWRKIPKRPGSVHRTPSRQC
Chain of D(2) dopamine receptor (Homo sapiens) (P14416 whole entry, looked up): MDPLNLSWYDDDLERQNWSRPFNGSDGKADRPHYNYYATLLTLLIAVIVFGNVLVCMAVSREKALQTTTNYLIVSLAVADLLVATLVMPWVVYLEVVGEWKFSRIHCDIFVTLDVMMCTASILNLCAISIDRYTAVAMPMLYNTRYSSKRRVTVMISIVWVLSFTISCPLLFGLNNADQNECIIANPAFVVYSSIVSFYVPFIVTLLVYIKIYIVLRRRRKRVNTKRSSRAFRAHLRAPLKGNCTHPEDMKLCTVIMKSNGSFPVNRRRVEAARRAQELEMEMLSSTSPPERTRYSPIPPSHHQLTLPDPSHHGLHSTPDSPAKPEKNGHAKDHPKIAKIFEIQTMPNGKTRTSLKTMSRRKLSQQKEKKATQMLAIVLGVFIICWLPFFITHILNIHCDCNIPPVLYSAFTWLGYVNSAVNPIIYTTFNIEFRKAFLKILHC

With `CN1CCCC1`, the Potency result in assay [1], in [2], in assay [3], in assay [4], in assay [5] and in [6] was “inactive” in each case. The Potency entry in assay [7], in assay [8], in [9], in assay [10], in assay [11] and in [12] was “inactive” in each case. Moreover, the Potency entry in [13], in [14], in assay [15], in [16], in [17] and in [18] was “inactive” in each case.

For the compound `CC1=CC(=O)[C@H]2C[C@@H]1C2(C)C`, the Potency entry in assay [1], in assay [2], in assay [3], in assay [4], in assay [5] and in assay [6] was “inactive” throughout. Further, the Potency result in assay [7], in assay [8], in assay [9], in [10], in [11] and in assay [12] was “inactive” in each case. Moreover, the Potency entry in [13], in [14], in assay [16], in assay [17], in assay [18] and in assay [19] was “inactive” each time.

`Cc1ccc(S(=O)(=O)NC2CCCCC2)cc1`: the Potency result in [1], in assay [2], in [3], in assay [4], in [5] and in assay [6] was “inactive” each time. Further, the Potency result in assay [7], in [8], in assay [9], in assay [10], in [11] and in assay [12] was “inactive” in each case. Also, the Potency result in assay [13], in assay [14], in [15], in [16], in assay [17] and in assay [18] was “inactive” throughout. Further, the Potency result in assay [19] is “inactive”.

As to `CN(CC1(C)CCCO1)S(=O)(=O)c1ccc(Cl)c(S(N)(=O)=O)c1` (stereo not drawn), the Potency entry in assay [1], in [2], in assay [3], in assay [4], in assay [5] and in assay [6] was “inactive” each time. Besides, the Potency result in assay [7], in assay [8], in [9], in [10], in assay [11] and in [12] was “inactive” in each case. The Potency result in [14], in assay [15], in assay [16] and in assay [18] was “inactive” each time.

With `C=C(C)C(=O)OCCCCCCCC(C)C`, the Potency result in assay [1], in assay [2], in [3], in assay [4], in assay [5] and in [6] was “inactive” throughout. Besides, the Potency entry in assay [7], in assay [8], in [9], in [10], in assay [11] and in [12] was “inactive” throughout. Further, the Potency result in [13], in assay [15], in assay [16], in [18] and in [19] was “inactive” in each case.

As for `ClCCCl`, the Potency entry in assay [1], in [2], in assay [3], in assay [4], in assay [5] and in assay [6] was “inactive” throughout. For the same compound, the Potency result in assay [7], in assay [8], in assay [9], in assay [10], in [11] and in assay [12] was “inactive” in each case. In addition, the Potency entry in assay [13], in assay [14], in assay [15], in assay [16], in assay [18] and in assay [19] was “inactive” each time.

As for `CCCCCC(C)=O`, the Potency result in assay [1], in assay [3], in assay [4], in assay [5], in assay [8] and in assay [9] was “inactive” in each case. Besides, the Potency entry in assay [10], in assay [11], in assay [12], in [13], in [14] and in assay [15] was “inactive” throughout. Also, the Potency entry in [16] and in [18] was “inactive” each time. The Potency result is “inactive and 27.3 µM (active)” in assay [2]; “inactive and 12.9 µM (active)” in assay [6]; “inactive and 28.9 µM (active)” in [7].

The record behind these values is PubChem BioAssay (Tox21).
